# PubChem BioAssay (Tox21)
# Inconclusive results are not listed. Unmarked numbers belong to inactive results. Calls of active or inactive are those of the source. Calls follow the shape of the dose curve; as a rule, active = well fitted activation curve with a large enough effect in the repeat runs; inconclusive = weak or mixed curves; inactive = no such curve, though single readings can be large or run the other way.
# Molecular target: Nuclear receptor subfamily 1 group I member 3 (Homo sapiens) (UniProt Q14994)
# Sequence (Q14994 whole entry, looked up): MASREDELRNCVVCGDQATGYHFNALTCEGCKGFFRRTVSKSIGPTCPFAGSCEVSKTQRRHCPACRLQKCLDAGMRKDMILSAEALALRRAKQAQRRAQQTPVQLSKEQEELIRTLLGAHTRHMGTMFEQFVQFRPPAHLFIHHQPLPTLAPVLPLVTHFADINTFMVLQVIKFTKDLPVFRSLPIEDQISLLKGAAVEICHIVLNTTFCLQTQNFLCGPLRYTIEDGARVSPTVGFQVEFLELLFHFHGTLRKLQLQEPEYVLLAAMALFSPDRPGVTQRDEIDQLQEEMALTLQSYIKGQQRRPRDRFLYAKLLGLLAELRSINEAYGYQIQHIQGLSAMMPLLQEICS
# Assay: qHTS assay to identify small molecule agonists of the constitutive androstane receptor (CAR) signaling pathway (AID 1224839); also: nearly all actives have a fitted effect of over 15% in size;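 as to activation: HepG2 cells stably carrying human CAR and a CYP2B6 luciferase reporter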
# Conditions: HepG2 hCAR CYP2B6-luciferase, agonist mode, 24 h; series mostly up to 92.4 µM; activation: at the top concentration
# Summary of the method: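 In this screen, CAR-driven CYP2B6 promoter activity is measured by luminescence in HepG2-CYP2B6-hCAR cells after 24 h with test compounds and 0.75 uM PK11195 (final concentration).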
# % is scaled to controls: 0 for no effect and ±100 for the full control effect; potency is read from the fitted curve at half-maximal effect.
SMILES,Potency,activation
Cc1ccc(/C=N/n2c(-c3ccccc3)csc2=S)cc1,29.8 µM (active),
Cc1ccc(Nc2nccc(N(C)c3ccc4c(C)n(C)nc4c3)n2)cc1S(N)(=O)=O,4.73 µM (active),
CCCCCCCCCCCC[N+](C)(C)CCCS(=O)(=O)[O-],,-1.53%
CO[C@@]12[C@H](COC(N)=O)C3=C(C(=O)C(C)=C(N)C3=O)N1C[C@@H]1N[C@@H]12,,-17.8% [at 42.5 µM]
O=C(NCCCN1CCOCC1)c1ccc(Cl)cc1,,8.32% [at 42.5 µM]
CC(C)CCCCCOC(=O)CCCCC(=O)OCCCCCC(C)C,,2.58%
CNC(=O)N(c1ccccc1)c1ccccc1,,11.1%
O=C(OCCOCCO)c1ccccc1Nc1cccc(C(F)(F)F)c1,,6.49% [at 42.5 µM]
CC(=O)OCC(=O)[C@H]1CC[C@H]2[C@@H]3CCC4=CC(=O)CC[C@]4(C)[C@H]3CC[C@]12C,,-2.17% [at 42.5 µM]
